High-throughput results: PubChem BioAssay, Sanford-Burnham Center for Chemical Genomics
SENP8 block-1: human SENP8 protease inhibitors, primary screen, biochemical, fluorescence, Nedd8 protein substrate, uHTS | Sentrin-specific protease 8 (Homo sapiens), Q96LD8 | recombinant SENP8 | inhibition, % at 20 µM | 360,000 compounds, 0.64% hits; in the data active means inhibition mostly above about 40%, no sharp cut-off; inactive means mostly below about 27%
Target sequence (Q96LD8 whole entry, looked up): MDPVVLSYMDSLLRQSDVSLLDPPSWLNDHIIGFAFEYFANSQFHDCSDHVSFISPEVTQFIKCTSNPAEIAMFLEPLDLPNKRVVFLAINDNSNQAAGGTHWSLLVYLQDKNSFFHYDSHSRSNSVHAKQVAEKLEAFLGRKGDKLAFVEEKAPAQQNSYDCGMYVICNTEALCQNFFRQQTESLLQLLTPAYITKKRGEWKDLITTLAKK
PPC-1+TRAIL kill: compounds killing PPC-1 cancer cells with TRAIL present, primary screen, TRAIL potentiator project, ATPLite luminescence, uHTS; PPC-1 cells + TRAIL, ATPLite viability luminescence; cell killing (% activity), % at 4 µM or 5 µM; 220,000 compounds, 0.41% hits; AID 1443, 2008;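 active means cell killing above 50% in the first pass at 4 µM, then a duplicate retest at 5 µM averaging 50% or more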
C8 TRAIL sens: viability loss with TRAIL in NB7+C8 cells, primary screen, TRAIL sensitizer project, cell-based, ATPlite luminescence; inhibition (viability loss, TRAIL sensitization), % at 10 µM; 360,000 compounds, 1% hits; AID 624354, 2012;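 active means compounds causing at least 50% loss of cell viability in the single-dose screen, relative to plate controls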
SENP7 block: SENP7 protease inhibitors, primary screen, biochemical, luminescence, uHTS. inhibition, % at 5 µM. AID 434973, 2010. 330,000 compounds, 1.5% hits. recombinant SENP7, Z-RLRGG-aminoluciferin luminescence, 40 min;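 active means inhibition above about 50% at the single test dose, limit read from the data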
SENP8 block-2: SENP8 protease inhibitors, primary screen, biochemical, luminescence. 330,000 compounds, 1.2% hits. purified SENP8, Z-RLRGG-aminoluciferin cleavage. Sentrin-specific protease 8 (Homo sapiens), Q96LD8. inhibition, % at 10 µM; in the data active means inhibition above about 50%
SENP6 block: SENP6 protease inhibitors, primary screen, biochemical, luminescence, uHTS; Sentrin-specific protease 6 (Homo sapiens), Q9GZR1; Recombinant SENP6 catalytic domain, aminoluciferin luminescence; inhibition, % at 10 µM; 330,000 compounds, 1.8% hits;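 active means inhibition above about 50% at the single tested dose, limit read from the data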
SENP8 confirm: SENP8 protease inhibitors, retest, confirmation, biochemical, luminescence, single concentration; shares compounds with SENP7 block; Recombinant SENP8, Z-RLRGG-aminoluciferin luminescence, 60 min; inhibition, % at 12.5 µM; 6,200 compounds, 40% hits; AID 488912, 2010;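 active means mean inhibition across replicates above about 50%, limit read from the data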
SENP6 conf: SENP6 protease inhibitors, confirmation, biochemical, luminescence, single concentration; inhibition, % at 12.5 µM; recombinant SENP6, Z-RLRGG-aminoluciferin luminescence; 6,200 compounds, 58% hits; AID 488915, 2010; shares compounds with SENP7 block
SENP7 conf: SENP7 protease inhibitors, retest, confirmation, biochemical, luminescence, single concentration | inhibition, % at 12.5 µM | shares compounds with SENP7 block | AID 488917, 2010 | 6,200 compounds, 69% hits | recombinant SENP7, Z-RLRGG-aminoluciferin luminescence, 40 min
Casp3 SENP sel: caspase-3 protease inhibitors, confirmation, selectivity assay for SENP inhibitor project, biochemical, single concentration; shares compounds with SENP7 block; purified caspase-3, Z-DEVD-aminoluciferin luminescence, 60 min; inhibition, % at 12.5 µM; 6,200 compounds, 60% hits;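 active means mean inhibition above about 50%, limit read from the data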
Target sequence (P42574 28-227 limits assumed): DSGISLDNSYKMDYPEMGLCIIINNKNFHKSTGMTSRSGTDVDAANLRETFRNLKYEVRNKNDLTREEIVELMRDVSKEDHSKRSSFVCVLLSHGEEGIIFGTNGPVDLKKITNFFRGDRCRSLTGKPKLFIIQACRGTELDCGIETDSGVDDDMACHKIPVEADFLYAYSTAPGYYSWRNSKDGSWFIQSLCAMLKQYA
SENP luc ctr: counter-screen for SENP inhibitors: luminescence interference | inhibition, % at 12.5 µM | 6,200 compounds, 39% hits | shares compounds with SENP7 block | Pre-incubated SENP8/Z-RLRGG-aminoluciferin, luciferase luminescence interference;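 active means mean inhibition above about 50% when retested at one dose, limit read from the data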
Large screens that a line does not name were inactive (follow-up assays come after a bar, where shown). Only some compounds are listed: those with a hit (about 3% of all), similar ones and a draw of the others.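 How the source made its calls, unless noted: active means mean inhibition above about 50% in the one-dose retest (limit read from the data); inactive means the rest.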

COc1ccc(OC)c(NC(=O)COC(=O)CCc2ccc(S(=O)(=O)N3CCOCC3)cc2)c1	none (no result: PPC-1+TRAIL kill)
CC(=O)c1cc(O)c2ccccc2c1O	SENP6 block 60 | SENP8 confirm inactive | SENP6 conf inactive | SENP7 conf inactive | Casp3 SENP sel inactive | SENP luc ctr inactive
CCOC(=O)Nc1cccc(NC(=O)c2cc(OC)cc(OC)c2)c1	SENP7 block 71, SENP6 block 64 | SENP8 confirm 74 | SENP6 conf 70 | SENP7 conf 88 | Casp3 SENP sel 76 | SENP luc ctr 74
O=C(Nc1ccccc1F)c1c[nH]c(=O)[nH]c1=O	SENP6 block 51 | SENP8 confirm inactive | SENP6 conf inactive | SENP7 conf 70 | Casp3 SENP sel 76 | SENP luc ctr inactive
CCc1ccc(C(=O)Nc2nc(C)cs2)s1	SENP7 block 81.8, SENP8 block-2 63.0, SENP6 block 76.1 (no result: PPC-1+TRAIL kill) | SENP8 confirm 76.7 | SENP6 conf 73.2 | SENP7 conf 92.9 | Casp3 SENP sel 77.9 | SENP luc ctr 77.4
COc1ccc2cc(-c3ccccc3)c(=O)oc2c1	SENP7 block 88.1, SENP8 block-2 74.9, SENP6 block 92.4 (no result: PPC-1+TRAIL kill) | SENP8 confirm inactive | SENP6 conf 89.6 | SENP7 conf 98.6 | Casp3 SENP sel 86.1 | SENP luc ctr inactive
CC12C(=O)N(c3nccs3)C(=O)C1(C)C1CCC2O1 (configuration not stated)	none (no result: PPC-1+TRAIL kill, SENP7 block, SENP8 block-2, SENP6 block)
NC(=O)c1ccccc1NC(=O)c1ccc2c(c1)OCO2	SENP7 block 70, SENP8 block-2 57, SENP6 block 70 (no result: PPC-1+TRAIL kill) | SENP8 confirm inactive | SENP6 conf 52 | SENP7 conf 88 | Casp3 SENP sel 81 | SENP luc ctr inactive
Oc1ccccc1C1CC(c2cccs2)=NC(c2cccc(Br)c2)N1 (configuration not stated)	none
Cc1ccnc(Nc2nc(-c3ccccc3)cs2)c1	SENP7 block 85, SENP8 block-2 81, SENP6 block 90 (no result: PPC-1+TRAIL kill) | SENP8 confirm inactive | SENP6 conf 64 | SENP7 conf 85 | Casp3 SENP sel inactive | SENP luc ctr inactive
COc1ccc(-c2ccc(-c3noc(-c4ccccc4F)n3)c(OC)n2)cc1	none (no result: SENP7 block, SENP8 block-2, SENP6 block)
COC/C=C/C1=CC2=CC(=O)C(C)(OC(=O)c3cnc4ccccc4n3)C(=O)C2=CN1c1ccccc1 (configuration not stated)	SENP8 block-2 64 (no result: SENP8 block-1, C8 TRAIL sens) | SENP8 confirm inactive | SENP6 conf inactive | SENP7 conf inactive | Casp3 SENP sel inactive | SENP luc ctr inactive
COc1cccc(C(=O)Nc2ccc(C(F)(F)F)n(C)c2=O)c1	SENP7 block 80, SENP8 block-2 65 | SENP8 confirm inactive | SENP6 conf inactive | SENP7 conf 82 | Casp3 SENP sel 70 | SENP luc ctr inactive
CCc1nc2c(OCc3ccccc3C(=O)OC)cccn2c1N(C)C(=O)c1cccc(OC)c1	none (no result: PPC-1+TRAIL kill, SENP7 block, SENP8 block-2, SENP6 block)
Cc1ccc(Sc2ncccc2N)cc1	SENP6 block 67.4 (no result: PPC-1+TRAIL kill) | SENP8 confirm inactive | SENP6 conf inactive | SENP7 conf inactive | Casp3 SENP sel inactive | SENP luc ctr inactive
Cc1ccccc1/C(N)=N/OC(=O)c1cccs1	SENP6 block 74.1 | SENP8 confirm 55.7 | SENP6 conf 55.3 | SENP7 conf 83.9 | Casp3 SENP sel 80.3 | SENP luc ctr 61.5
O=P(c1ccccc1)(c1ccccc1)c1cc(S(=O)(=O)O)ccc1O	none (no result: PPC-1+TRAIL kill)
N#C/C(=C\c1cccs1)C(=O)Nc1ccccn1	SENP7 block 63.6, SENP6 block 59.4 | SENP8 confirm inactive | SENP6 conf inactive | SENP7 conf 83.2 | Casp3 SENP sel 71.1 | SENP luc ctr inactive
O=C1Nc2cc(C(=O)NCCCN3CCCC3)ccc2S/C1=C\c1ccccc1	none (no result: PPC-1+TRAIL kill)
CCC/C=C/c1ccc(CN2C(C(C)C)C(=O)N(Cc3cn(Cc4ccco4)nn3)CCS2(=O)=O)cc1 (configuration not stated)	none (no result: PPC-1+TRAIL kill, SENP7 block, SENP8 block-2, SENP6 block)
CCOC(=O)c1cc2c(N)c(C(=O)c3ccc(Br)cc3)sc2[nH]c1=O	none
CCOC(=O)CNC(=O)c1cc(-c2ccccn2)nc2c(C)c(Cl)ccc12	none
Cc1ccc(CNC(=O)CCC(=O)Nc2nnc(C(C)C)s2)cc1	none (no result: PPC-1+TRAIL kill)
Fc1ccccc1-c1nc(-c2ccc(-c3nn[nH]n3)cc2)no1	SENP7 block 92, SENP8 block-2 96, SENP6 block 97 (no result: PPC-1+TRAIL kill) | SENP8 confirm 98 | SENP6 conf 98 | SENP7 conf 102 | Casp3 SENP sel 96 | SENP luc ctr 98
CCC(=O)Nc1cccc(-c2ccc(N3CCC(C)CC3)nn2)c1	C8 TRAIL sens 94, SENP7 block 59, SENP6 block 69 (no result: PPC-1+TRAIL kill) | SENP8 confirm inactive | SENP6 conf 56 | SENP7 conf 84 | Casp3 SENP sel 73 | SENP luc ctr inactive
COc1cc(/C=C/c2nc3ccccc3s2)cc(OC)c1O	none
COc1cccc(O)c1CN1CCC(n2nccc2NC(=O)c2ccc3c(c2)OCO3)CC1	none (no result: PPC-1+TRAIL kill)
CCOC(=O)c1c(NC(=O)COc2ccccc2C#N)sc2c1CC(C)(C)NC2(C)C	none (no result: PPC-1+TRAIL kill)
Cc1ccc(C(O)c2ncc(-c3ccc(Cl)cc3)[nH]2)cc1 (configuration not stated)	none (no result: PPC-1+TRAIL kill, SENP7 block, SENP8 block-2, SENP6 block)
Nc1ncccc1OCc1ccc(Cl)c(Cl)c1	SENP7 block 81, SENP8 block-2 70, SENP6 block 75 | SENP8 confirm 79 | SENP6 conf 79 | SENP7 conf 94 | Casp3 SENP sel 75 | SENP luc ctr 81
